The source of these data is PubChem BioAssay.

The source made the active and inactive calls.

The test system of assay [1] is Human papillomavirus type 1a protein E7 (residues 44-93). Kind of assay: small molecules binding HPV E7 44-93 – biochemical, small-molecule microarray, residues 44-93, 635 nm fluorescence, primary screen (AID 1108).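 Further: E7 fragment applied at 1 µg/mL in TBST for 1 h at 4 C; score combines spot fluorescence with its signal to noise ratio.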 Particulars: fluorescence 635 nm, higher = more signal.
Assay [2] is described as follows: hepatitis C replication reporter changes, two-sided – Huh7 cells, luciferase reporter, HCV replication inhibitor project, primary screen (AID 1109).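 Further: huh7 hepatoma cells harbouring a luciferase neomycin HCV replicon reporter; luciferase luminescence as measure of HCV replicon replication; test concentration not given here.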 Particulars: Huh7 HCV replicon luciferase reporter, 48 h; higher = more signal. In general terms: In a reporter assay the amount or activity of a reporter protein is the signal.
Assay [3] has as its target Left-right determination factor 2 (Homo sapiens) (UniProt O00292). Kind of assay: small molecules binding LEFTY2 protein – biochemical, small-molecule microarray, 635 nm fluorescence scan, primary screen (AID 1110). As to conditions: higher = more signal.
For assay [4], the target named is Calmodulin-1 (Homo sapiens) (UniProt P0DP23). Kind of assay: small molecules binding calmodulin-1 with EGTA – biochemical, small-molecule microarray, Cy5-labelled CALM1, profiling panel (AID 1111).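 Further: labelled calmodulin applied in Tris saline Tween buffer holding calcium plus EGTA and DTT.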 Particulars: Cy5-CALM1 binding fluorescence, higher = more signal.
Assay [5] has the same target. Put plainly: small molecules binding Ca-loaded calmodulin-1 – biochemical, small-molecule microarray, Cy5-labelled CALM1, plus calcium, artefact control for SMM control-protein annotation, profiling panel (AID 1112).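 Further: score merges spot fluorescence with signal to noise from triplicate slides.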 Particulars: Cy5-CALM1 binding fluorescence, higher = more signal.
A short description of assay [6]: probe aWnt5a binding to arrayed compounds – biochemical, biotinylated probe, 635/667 nm fluorescence, primary screen (AID 1113).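 Further: score merges 667 nm fluorescence intensity with signal-to-noise per printed feature.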 Particulars: small-molecule microarray, higher = more signal.
The nature of assay [7]: probe aShh binding to arrayed compounds – biochemical, biotinylated probe, 635/667 nm fluorescence, primary screen (AID 1114).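 Further: probe is biotin-labelled aShh protein from a stem cell growth factor screen; measures binding of labelled protein to compounds printed on the slide; score merges feature fluorescence at 667 nm with signal-to-noise.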 Particulars: small-molecule microarray, higher = more signal.
Assay [8] is described as follows: probe aNog binding to arrayed compounds – biochemical, biotinylated probe, 635/667 nm fluorescence, primary screen (AID 1115).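 Further: probe is biotinylated aNog protein used at 0.15 µg/mL for 1 h at 4 C; z-score combines 667 nm fluorescence of each spot with its signal to noise.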 As to conditions: small-molecule microarray, higher = more signal.
Assay [9] has as its target Torsin-1A-interacting protein 1 (Homo sapiens) (UniProt Q5JTV8). Kind of assay: compound microarray binding of lysate hLAP1 – cell lysate, small-molecule microarray, COS7 lysate, 635/667 nm fluorescence, primary screen (AID 1116). As to conditions: 635 nm fluorescence, higher = more signal.
Assay [10] addresses Alpha-bungarotoxin (Bungarus multicinctus) (UniProt P60615). Kind of assay: compounds binding labelled alpha-BTX control protein – biochemical, small-molecule microarray, Alexa647 label, 635/667 nm fluorescence, artefact control for SMM control protein annotation, profiling panel (AID 1117). Particulars: alpha-BTX-A647 binding fluorescence, higher = more signal.
The target in assay [11] is Albumin (Bos taurus) (UniProt P02769). Kind of assay: compounds binding labelled BSA control protein – biochemical, small-molecule microarray, Alexa647 label, 635/667 nm fluorescence, artefact control for SMM control protein annotation, profiling panel (AID 1118).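 Further: score merges 667 nm emission intensity and signal-to-noise per printed compound spot.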 As to conditions: BSA-A647 binding, fluorescence 635 nm, higher = more signal.
Assay [12] is described as follows: probe aXIP binding to arrayed compounds – biochemical, NeuroSMM set, 635/667 nm fluorescence, primary screen (AID 1119).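 Further: probe is the protein aXip251-270 applied at 1 µg/mL to compound-printed slides; binding of probe to printed compounds measured as 667 nm fluorescence plus signal to noise.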 As to conditions: small-molecule microarray, higher = more signal, called active from +8 up or from −8 down.
A short description of assay [13]: probe aNOTCH3 binding on compound microarray – biochemical, small-molecule microarray, 635/667 nm fluorescence, primary screen (AID 1120).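 Further: probe is a biotin-tagged antibody raised against NOTCH3 rather than NOTCH3 protein; score merges spot fluorescence near 667 nm with spot signal to noise.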 Particulars: higher = more signal.
Assay [14] in a line: probe aNOTCH2 binding on compound microarray – biochemical, small-molecule microarray, 635/667 nm fluorescence, primary screen (AID 1121).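 Further: score merges feature fluorescence read at 667 nm with its signal to noise.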 Particulars: higher = more signal.
Assay [15] has as its target Carbonic anhydrase 2 (Homo sapiens) (UniProt P00918). Kind of assay: compounds binding carbonic anhydrase 2 – biochemical, small-molecule microarray, Alexa647-labelled CAII, profiling panel (AID 1122). Particulars: CAII-A647 binding fluorescence, higher = more signal.
A short description of assay [16]: COS7 lysate on small-molecule microarray, probe aHis, 635 nm (AID 1123).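 Further: z-score combines 667nm fluorescence intensity with signal-to-noise per printed compound spot.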 Particulars: COS7 cell lysate, fluorescence, higher = more signal.
The nature of assay [17]: probe aLAP1 signal on lysate-treated microarray – cell lysate, small-molecule microarray, COS7 lysate, primary screen (AID 1124).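 Further: lysate comes from COS7 cells expressing LAP1 and is applied at 0.3 µg/mL; score merges spot fluorescence near 667 nm with signal-to-noise over triplicate slides.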 Particulars: probe aLAP1, fluorescence, higher = more signal.
The subject of assay [18] is Sam68 (KHDRBS1). Kind of assay: compounds binding KHDRBS1 protein – biochemical, small-molecule microarray, 635 nm fluorescence, primary screen (AID 1125).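 Further: score merges 667 nm channel intensity with signal to noise over triplicate slides.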 Particulars: higher = more signal.
Assay [19] deals with Chordin-like protein 2 (CHRDL2). Kind of assay: compounds binding chordin-like 2 – biochemical, small-molecule microarray, 635 nm fluorescence, primary screen (AID 1126).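 Further: printed compound slides probed with Chrdl2 protein at 4 µg/mL for 1 h at 4 C; score merges 667 nm emission intensity with signal to noise over three replicate slides.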 As to conditions: fluorescence 635 nm, higher = more signal.
The target in assay [20] is Concanavalin-A (Canavalia ensiformis) (UniProt P02866). Kind of assay: compounds binding concanavalin A lectin – biochemical, small-molecule microarray, Alexa647 label, 635 nm, artefact control for SMM control protein annotation, primary screen (AID 1127).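 Further: z combines 667 nm emission intensity with signal-to-noise across three replicate slides.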 Particulars: ConA-A647 binding fluorescence, higher = more signal.
Concanavalin-A (Canavalia ensiformis), sequence (P02866 whole entry, looked up): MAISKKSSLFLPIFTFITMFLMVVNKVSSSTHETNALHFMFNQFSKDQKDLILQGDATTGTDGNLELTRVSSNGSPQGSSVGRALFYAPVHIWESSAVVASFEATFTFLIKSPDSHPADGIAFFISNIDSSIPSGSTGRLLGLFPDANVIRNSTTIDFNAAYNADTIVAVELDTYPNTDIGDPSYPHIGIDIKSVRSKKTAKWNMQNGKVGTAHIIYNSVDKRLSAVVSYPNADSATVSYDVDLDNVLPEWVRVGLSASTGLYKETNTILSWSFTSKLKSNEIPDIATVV

Left-right determination factor 2 (Homo sapiens), sequence (O00292 whole entry, looked up): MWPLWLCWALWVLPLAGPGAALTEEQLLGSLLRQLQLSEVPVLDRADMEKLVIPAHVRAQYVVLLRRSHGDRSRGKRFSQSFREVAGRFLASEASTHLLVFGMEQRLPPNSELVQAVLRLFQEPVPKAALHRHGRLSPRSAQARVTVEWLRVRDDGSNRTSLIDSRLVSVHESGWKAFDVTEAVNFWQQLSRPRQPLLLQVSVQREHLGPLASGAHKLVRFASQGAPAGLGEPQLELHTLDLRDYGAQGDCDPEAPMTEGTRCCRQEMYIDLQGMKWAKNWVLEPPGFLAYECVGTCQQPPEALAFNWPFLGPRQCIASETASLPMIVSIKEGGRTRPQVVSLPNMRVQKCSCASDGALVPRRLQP
Albumin (Bos taurus), sequence (P02769 whole entry, looked up): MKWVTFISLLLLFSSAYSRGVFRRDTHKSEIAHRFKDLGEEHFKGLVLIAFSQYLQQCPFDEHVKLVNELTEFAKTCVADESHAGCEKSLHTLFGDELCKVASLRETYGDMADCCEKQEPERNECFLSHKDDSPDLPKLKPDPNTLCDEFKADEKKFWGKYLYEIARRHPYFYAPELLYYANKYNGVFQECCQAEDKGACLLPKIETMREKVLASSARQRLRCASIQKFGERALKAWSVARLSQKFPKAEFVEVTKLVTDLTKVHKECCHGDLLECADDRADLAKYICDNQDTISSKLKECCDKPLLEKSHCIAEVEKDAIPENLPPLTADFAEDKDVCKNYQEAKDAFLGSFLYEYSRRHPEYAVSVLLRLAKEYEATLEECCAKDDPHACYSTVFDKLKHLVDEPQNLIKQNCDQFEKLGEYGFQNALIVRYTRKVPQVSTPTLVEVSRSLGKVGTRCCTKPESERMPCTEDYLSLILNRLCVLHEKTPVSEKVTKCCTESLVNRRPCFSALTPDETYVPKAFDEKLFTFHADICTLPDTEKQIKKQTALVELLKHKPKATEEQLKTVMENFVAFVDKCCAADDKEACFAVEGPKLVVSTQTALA
Alpha-bungarotoxin (Bungarus multicinctus), sequence (P60615 whole entry, looked up): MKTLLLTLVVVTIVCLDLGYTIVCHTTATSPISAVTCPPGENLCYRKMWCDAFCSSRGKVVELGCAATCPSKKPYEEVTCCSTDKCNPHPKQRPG
Torsin-1A-interacting protein 1 (Homo sapiens), sequence (Q5JTV8 whole entry, looked up): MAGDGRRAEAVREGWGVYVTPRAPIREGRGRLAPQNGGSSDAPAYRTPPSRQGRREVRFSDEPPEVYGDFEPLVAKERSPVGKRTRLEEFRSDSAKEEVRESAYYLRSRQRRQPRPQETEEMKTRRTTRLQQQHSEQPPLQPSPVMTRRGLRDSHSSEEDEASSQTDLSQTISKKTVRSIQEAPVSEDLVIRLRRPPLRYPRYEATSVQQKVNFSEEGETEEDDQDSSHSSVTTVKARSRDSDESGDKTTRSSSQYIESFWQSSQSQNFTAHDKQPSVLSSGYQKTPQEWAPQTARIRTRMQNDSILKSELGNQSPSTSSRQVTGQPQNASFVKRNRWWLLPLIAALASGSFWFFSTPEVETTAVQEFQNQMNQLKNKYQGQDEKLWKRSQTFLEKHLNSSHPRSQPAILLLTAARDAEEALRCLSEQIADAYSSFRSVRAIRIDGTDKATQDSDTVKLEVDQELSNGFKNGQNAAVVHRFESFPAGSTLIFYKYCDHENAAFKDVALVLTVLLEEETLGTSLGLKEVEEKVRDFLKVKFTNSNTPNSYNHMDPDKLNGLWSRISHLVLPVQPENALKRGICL

Turning to `CC(C)NC(=O)[C@@H]1c2ccccc2C(=O)N(Cc2ccccc2Cl)[C@H]1c1ccc(CO)cc1`, the composite z-score in assay [1] was 1.17; in [3], -0.998; in assay [4] it was -0.0984; in assay [5] it was 0.29; in assay [6] it was -0.13; in [7], -0.0769. In addition, the composite z-score was 0.139 in assay [8]; 1.25 in assay [9]; -0.436 in [10]; 0.07 in [11]; -0.205 in assay [13]; -0.121 in [14]. The composite z-score in assay [15] is 0.651; in assay [16], 1.29; in assay [17], 0.661; in assay [18] it was 1.03; in assay [19], -0.296; in assay [20], -0.0903. For the same molecule, the z-score in assay [2] is -0.657. Moreover, the composite Z-score in assay [12] is 0.757 (inactive).

As to `[N-]=[N+]=NCc1ccccc1C[C@]1(C(=O)O)N=C(c2ccc(OCCCO)cc2)O[C@H]1c1ccccc1CN=[N+]=[N-]`, the composite z-score in [1] was 1.43; in assay [3] it was -0.524; in [4], 1.74; in assay [5] it was 0.411; in assay [6] it was -0.0792; in assay [7], -0.0146. The composite z-score in assay [8] is 1.16; in assay [9] it was 0.978; in assay [10] it was 1.68; in assay [11], 0.938; in [13], -0.027; in assay [14] it was -0.011. The composite z-score in assay [15] was 0.696; in assay [16], 2.7; in assay [17], 0.513; in assay [18] it was 1.34; in [19], -0.69; in assay [20] it was 1.17. Moreover, in assay [2], the z-score is -1.21. Moreover, in assay [12], the composite Z-score is -0.313 (inactive).

For the molecule `CC(=O)NCCCC[C@@H]1NC(=O)[C@@H]2C[C@H](C(=O)NCCCCN(C)C)[C@H](c3ccc(O)cc3)N2C1=O`, the composite z-score in assay [1] was -0.989; in [3], -0.594; in assay [4] it was -0.487; in [5] it was 0.367; in [6], -0.124; in assay [7], -0.214. Moreover, the composite z-score in assay [8] was -0.23; in assay [9] it was 0.646; in assay [10], -0.602; in [11] it was -0.503; in assay [13], -0.292; in [14], -0.14. Further, the composite z-score in assay [15] was -0.0303; in assay [16] it was -0.089; in [17] it was 0.765; in assay [18], -0.781; in assay [19], 0.46; in assay [20], -0.612. For the same molecule, in assay [2], the z-score is -0.581. Also, in assay [12], the composite Z-score was 0.48 (inactive).

Turning to `O=C1N(CCS(=O)(=O)c2ccccc2)Cc2ccccc2[C@H]2OC(c3ccc(OCCCO)cc3)=N[C@@]12CCS(=O)(=O)c1ccccc1`, the composite z-score in [1] was determined as 0.961; in [3] it was 0.558; in [4], 1.25; in assay [5], 0.38; in assay [6], 0.115; in assay [7], 0.0348. Besides, the composite z-score in assay [8] was 0.763; in assay [9], 1.41; in assay [10] it was 1.97; in [11], -0.284; in [13], -0.0247; in assay [14] it was -0.0586. For the same molecule, the composite z-score in assay [15] amounted to 0.524; in [16], 2.64; in [17] it was 0.708; in [18], 1.3; in assay [19], 0.242; in [20] it was 1.22. In addition, in [2], the z-score was -1.55. Further, the composite Z-score in [12] was 1.81 (inactive).

As to `C[C@]1(C(=O)NCc2ccccc2)c2ccccc2C(=O)N(Cc2cc(F)cc(C(F)(F)F)c2)[C@H]1c1ccc(CO)cc1`, the composite z-score in assay [1] was 0.376; in assay [3], -1.57; in [4], -0.595; in assay [5], 0.173; in assay [6], -0.0685; in assay [7] it was 0.0469. The composite z-score is -0.427 in assay [8]; -0.168 in assay [9]; 0.0471 in [10]; -0.35 in assay [11]; -0.177 in [13]; -0.0971 in assay [14]. For the same molecule, the composite z-score in assay [15] is 0.699; in assay [16], 0.157; in [17], 0.325; in assay [18], -0.763; in assay [19], -0.786; in assay [20], -0.871. The z-score in assay [2] is -0.44. Besides, the composite Z-score in assay [12] is -0.146 (inactive).
